# Tests used:
# [1] = molecular target: CD2 antigen cytoplasmic tail-binding protein 2 (UniProt O95400); experiment: cross-link between two proteins; cross-linking mass spectrometry
# [2] = molecular target: U5 small nuclear ribonucleoprotein 40 kDa protein (UniProt Q96DI7); experiment: as above
# [3] = molecular target: Pre-mRNA-processing-splicing factor 8 (UniProt Q6P2Q9); experiment: as above
# [4] = molecular target: Thioredoxin-like protein 4A (UniProt P83876); experiment: as above
# [5] = molecular target: U5 small nuclear ribonucleoprotein TSSC4 (UniProt Q9Y5U2); experiment: cross-linking mass spectrometry
# Sequence of U5 small nuclear ribonucleoprotein TSSC4 (Q9Y5U2 whole entry): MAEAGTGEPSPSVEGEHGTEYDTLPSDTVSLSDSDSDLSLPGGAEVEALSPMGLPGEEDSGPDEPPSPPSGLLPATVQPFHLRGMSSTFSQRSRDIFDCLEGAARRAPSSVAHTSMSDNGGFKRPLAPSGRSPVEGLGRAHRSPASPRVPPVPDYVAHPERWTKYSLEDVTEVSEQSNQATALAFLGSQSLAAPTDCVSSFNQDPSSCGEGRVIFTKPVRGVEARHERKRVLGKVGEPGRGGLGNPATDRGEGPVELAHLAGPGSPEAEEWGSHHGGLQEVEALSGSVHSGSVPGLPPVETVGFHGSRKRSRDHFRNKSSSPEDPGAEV
# Sequence of U5 small nuclear ribonucleoprotein 40 kDa protein (Q96DI7 whole entry): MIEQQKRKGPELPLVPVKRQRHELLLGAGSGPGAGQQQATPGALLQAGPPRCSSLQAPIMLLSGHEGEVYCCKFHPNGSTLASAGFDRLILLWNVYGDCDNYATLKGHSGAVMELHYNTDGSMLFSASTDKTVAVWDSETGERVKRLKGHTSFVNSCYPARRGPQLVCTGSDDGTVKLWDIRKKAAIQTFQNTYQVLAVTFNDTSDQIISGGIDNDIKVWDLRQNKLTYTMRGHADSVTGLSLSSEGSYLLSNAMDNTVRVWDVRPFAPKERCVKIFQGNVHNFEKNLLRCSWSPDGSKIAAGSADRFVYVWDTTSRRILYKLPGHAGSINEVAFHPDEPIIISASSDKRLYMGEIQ
# Sequence of Thioredoxin-like protein 4A (P83876 whole entry): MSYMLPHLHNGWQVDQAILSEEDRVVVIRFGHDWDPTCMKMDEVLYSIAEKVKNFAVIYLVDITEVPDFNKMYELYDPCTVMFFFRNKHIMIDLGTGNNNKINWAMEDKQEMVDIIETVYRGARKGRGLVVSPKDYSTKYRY
# Sequence of CD2 antigen cytoplasmic tail-binding protein 2 (O95400 whole entry): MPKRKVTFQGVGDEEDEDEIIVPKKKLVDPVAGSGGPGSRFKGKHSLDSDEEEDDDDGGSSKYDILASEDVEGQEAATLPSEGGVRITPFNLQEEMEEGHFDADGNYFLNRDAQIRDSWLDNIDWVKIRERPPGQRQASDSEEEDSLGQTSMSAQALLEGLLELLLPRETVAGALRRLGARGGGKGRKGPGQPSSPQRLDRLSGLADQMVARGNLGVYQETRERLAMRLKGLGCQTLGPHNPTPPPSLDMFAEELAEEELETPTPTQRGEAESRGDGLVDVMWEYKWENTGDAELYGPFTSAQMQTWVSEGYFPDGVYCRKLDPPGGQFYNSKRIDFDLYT
substance,measurement,setting,value
"Pre-mRNA-processing factor 6, O94906",listed as a hit,[1],yes
same,listed as a hit,[2],yes
"CD2 antigen cytoplasmic tail-binding protein 2, O95400",listed as a hit,[3],yes
same,listed as a hit,[4],yes
same,listed as a hit,[2],yes
"U5 small nuclear ribonucleoprotein 200 kDa helicase, O75643",listed as a hit,[5],yes

# Reference: paper PMC11102862
